B2AR arrestin: recruits beta-arrestin to the human beta2-adrenergic receptor. P07550. beta-arrestin recruitment to beta2AR, cell-based reporter. Potency, µM (doses to about 46.1 µM), for inactives: top-dose activation, actives largely listed as activators. 0.02% of 330,000 active. AID 492947; active means well fitted activation curve with a large enough effect; inconclusive means small, poorly fitted or top-dose-only effect;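 further: potency means the concentration at half of the fitted maximal effect; 0% = DMSO controls and full agonism = EC100 isoproterenol or metaproterenol; nearly all actives have a fitted effect of over 65% in size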
TSHR antagonist: human thyrotropin receptor antagonism | TSHR-expressing cells, TSH-stimulated cAMP HTRF, 2 h; active compounds read low | 0.2% of 330,000 active | AID 504810 | activity change, negative = inhibition, % at 11.5 µM | P16473;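 active means activity change below a set negative limit, meaning inhibition stronger than a set level, cut at about -70% in these data; inconclusive means activity change between two set negative limits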; further: on the % scale 0 is the no-effect control and ±100 the full control effect
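TSHR-expressing cells, 200/well, pre-treated with compound, then stimulated with EC80 TSH (4nM final) for 2 hours at 37 deg C. cAMP measured by competitive HTRF: anti-cAMP cryptate antibody in lysis buffer plus cAMP-d2, read after 30 minutes at room temperature.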
D3 antag: antagonists of human D3 dopamine receptor; 2.5% of 360,000 active; max response, negative = inhibition, %; AID 652054; D3R cells, DiscoveRx beta-arrestin luminescence, antagonist mode; active compounds read low; in the data active means max response below about -50%; inconclusive means no clear call, values can overlap the other calls; further: on the % scale 0 is the no-effect control and ±100 the full control effect
Target sequence (P35462 whole entry, looked up): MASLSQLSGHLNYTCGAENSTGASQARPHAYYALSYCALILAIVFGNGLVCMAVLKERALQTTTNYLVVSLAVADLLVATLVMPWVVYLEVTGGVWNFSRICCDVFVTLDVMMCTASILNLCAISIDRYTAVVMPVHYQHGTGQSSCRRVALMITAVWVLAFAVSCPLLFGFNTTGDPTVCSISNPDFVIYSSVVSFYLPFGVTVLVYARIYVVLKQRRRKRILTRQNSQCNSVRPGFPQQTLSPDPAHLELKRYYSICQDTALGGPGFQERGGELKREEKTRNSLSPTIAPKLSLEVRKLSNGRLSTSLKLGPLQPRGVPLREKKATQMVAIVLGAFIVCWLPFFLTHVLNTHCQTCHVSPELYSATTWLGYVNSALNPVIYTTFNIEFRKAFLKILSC
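Cells plated overnight at 1500 cells/well, then exposed to library compounds with dopamine controls for 90 minutes at 37 degrees C. DiscoveRx reagent added for 30–60 minutes at room temperature; luminescence read, quantitative HTS format.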
D3 ag: agonists of human D3 dopamine receptor. P35462. D3R DiscoveRx beta-arrestin cells, luminescence, 90 min. max activation, %. 0.58% of 410,000 active. AID 652048; in the data active means max activation above about 30%; further: 0% is about no effect
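Cells at 1500/well, incubated overnight, then treated with pinned compounds (dopamine as control) for 90 min at 37 degrees C. DiscoveRx reagent added for 30 - 60 minutes at room temperature; luminescence read.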
* = called active by the depositor; ? = inconclusive; . = no result shown. Hits are enriched below; roughly 2.9% of the tested compounds scored in any of these assays.

SMILES	B2AR arrestin	TSHR antagonist	D3 antag	D3 ag
O=C(NCC(c1ccco1)N1CCCC1)c1ccc(Cl)cc1 (centres undefined)	0%	-1	-67*	-2
Cc1cccc(OCC(=O)N(Cc2cccc(Cl)c2)Cc2ccco2)c1C	.	.	.	-12
CCc1ccc(N2CC(C(=O)N/N=C/c3ccccc3OC)CC2=O)cc1 (centres undefined)	-1%	11	-3	-36
COc1ccc(-n2c(=S)[nH]c3cc(C(=O)NCc4ccco4)ccc3c2=O)c(OC)c1	0%	-25	-61*	-3
C[C@H]1CN([C@@H](C)CO)S(=O)(=O)c2ccc(/C=C/c3ccccc3)cc2O[C@H]1CN(C)C(=O)NC1CCCCC1	.	.	?	0
O=c1c(-c2cccc3ccccc23)[n+]([O-])c2ccccc2n1O	-1%	0	-53*	-2
Cc1ccccc1-c1noc(CSc2nc(-c3ccc(F)cc3)cc(=O)[nH]2)n1	.	.	.	-16
CCN(CC)C(=O)c1sc(NC(=O)C(C)Sc2nc(-c3ccccc3)cc(C(F)(F)F)n2)c(C(=O)OC)c1C (centres undefined)	.	.	.	-8
CCCCOc1cccc(C(=O)N(Cc2ccc(C)o2)c2ccccn2)c1	.	.	.	16
COc1ccc(OC(C)C(=O)N(C)Cc2nc(-c3ccc(OC)cc3)no2)cc1 (centres undefined)	0%	-17	2	40*
Cc1cc(C)c2c(=O)cc(C(=O)Nc3sc4c(c3C(=O)NCc3cccnc3)CCCC4)oc2c1	.	.	.	2
Clc1ccccc1OCCCCN1CCCC1	0%	1	-85*	-29
Nc1ccc2c(c1)C(=O)c1ccccc1-2	.	.	-22	-7
COc1cccc(C(C(=O)NC2CCCC2)N(Cc2ccco2)C(=O)c2ccco2)c1OC (centres undefined)	0%	0	-65*	0
COc1ccccc1CNC(=O)Cn1c(=O)nc(-c2ccccc2F)c2cc(Cl)ccc21	.	.	.	1
CCN1CCN(c2nc3ccccc3n3cnnc23)CC1	0%	-2	-70*	-22
C=CCNC(=O)CSc1nc2ccccc2c(=O)n1CCc1ccc(OC)c(OC)c1	0%	-7	-1	-8
COc1cc(C#Cc2ccc3cc(C(C)(C)O)oc(=O)c3c2)cc(OC)c1	-1%	-25	70	31*
COc1ccc(NC(=O)CN2CCN(Cc3ccc4c(c3)OCO4)CC2)cc1OC	0%	11	-73*	-10
COc1cccc(CNc2nc3cc(-c4cscc4C)sc3c(=O)n2C)c1	.	.	0	8
Cc1ccc(C)c(NC(=O)c2cnc(N3CCCC3)nc2C)c1	.	.	.	-3
O=C(NCC(c1ccco1)N1CCc2ccccc2C1)C(=O)Nc1ccccc1 (centres undefined)	0%	15	-90*	-34
COc1ccc(N2CCN(Cc3cccn3-c3nnc(N4CCN(C5CCCCC5)CC4)s3)CC2)cc1	.	.	.	-7
CCN(C(=O)Cn1cc(C(=O)c2ccc(F)cc2)c(=O)c2ccc(C)nc21)c1cccc(C)c1	.	.	.	-2
Cc1ccccc1Cn1c(=O)n(Cc2ccc(Cl)cc2)c(=O)c2cccnc21	.	.	.	-13
SMILES	B2AR arrestin	TSHR antagonist	D3 antag	D3 ag
Cc1ccc(C(C)C)c(OCc2ccc(C(=O)Nc3ccc(S(N)(=O)=O)cc3C)o2)c1	.	.	.	5
Cc1ccc(NC(=O)C(Cc2ccccc2)NS(=O)(=O)c2ccc3c(c2)CCC(=O)N3)cc1 (centres undefined)	.	.	.	-11
O=C1CSC2(CCN(CCCN3c4ccccc4Sc4ccc(Cl)cc43)CC2)N1	.	.	.	-4
c1ccc(OCCOCCN2CCN(C(c3ccccc3)c3ccccc3)CC2)cc1	-1%	13	-78*	-30
COc1cccc(C(=O)N2CCN(Cc3ccc4c(c3)OCO4)CC2)c1OC	0%	-3	-67*	-3
COc1ccc(Cl)cc1NC(=O)Cn1cnc2sc(C)c(S(=O)(=O)N3CCN(c4ccccc4OC)CC3)c2c1=O	.	.	.	3
FC(F)(F)c1cc(Sc2ccccc2)nc(-c2ccccn2)n1	0%	1	31	34*
Cc1ccc(S(=O)(=O)N2CCN(S(=O)(=O)c3ccccc3)C2)cc1	0%	-6	-51*	3
COc1cc(OC)cc(-c2nc(-c3cccc(C)c3)no2)c1	.	.	.	-2
CCc1cccc(CC)c1NC(=O)CCS(=O)(=O)c1ccc(Br)s1	.	.	.	0

Screens from PubChem BioAssay.
